PubChem BioAssay (Tox21)
Inconclusive results are not listed. Calls of active or inactive are those of the source. Unless noted, calls come from the whole dose curve; as a rule, active = well fitted curve in the direction sought with a large enough effect in the repeat runs; inconclusive = weak or mixed curves; inactive = no such curve, though single readings can be large; an effect the other way counts as inactive or inconclusive.

Tests used:
[1] = biological target: Retinoic acid receptor RXR-alpha (Homo sapiens) (UniProt P19793); experiment: qHTS assay to identify small molecule agonists of the RXR signaling pathway (AID 1159527; calls by dose curve; note: nearly all actives have a fitted effect of over 35% in size)
Method in brief: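 Agonist mode; 9-cis retinoic acid positive control. HEK 293T UAS-bla reporter cells, 2% charcoal-stripped FBS, 16 hr compound exposure at 37 C/5% CO2. LiveBLAzer B/G FRET substrate 2 hr RT; ex 405, em 460/530 nm.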

[2] = qHTS assay to identify small molecule agonists of the RXR signaling pathway - cell viability counter screen (AID 1159529); note: series mostly up to about 77 µM; nearly all actives have a fitted effect of over 50% in size
Method in brief: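 Luminescence from CellTiter-Glo (30 min, RT) measured viability in the same wells as the beta-lactamase reporter readout. Cells: GeneBLAzer RXR-alpha HEK 293T, 2% charcoal-stripped FBS. Compound exposure 16 hr, 37 C.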

[3] = qHTS assay to identify small molecule antagonists of the retinoid acid receptor (RAR) signaling pathway - cell viability counter screen (AID 1159551); note: nearly all actives have a fitted effect of over 35% in size
Method in brief: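 Cytotoxicity counter screen in C3RL4 cells: 6 h compound exposure with 1 uM retinol (final), viability from cellular ATP by luminescence.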

[4] = qHTS assay to identify small molecule antagonists of the estrogen related receptor (ERR) signaling pathway from Tox21 library - cell viability counter screen (AID 1224834); note: nearly all actives have a fitted effect of over 30% in size
Method in brief: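 Cytotoxicity of test substances is gauged in the same ERR cells used for the antagonist screen, after 17.5 h of compound treatment at 37 C, by CellTiter-Fluor fluorescence measured after 30 min.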

[5] = biological target: Luciferin 4-monooxygenase (Photinus pyralis) (UniProt P08659); experiment: qHTS assay to identify small molecule inhibitors of firefly luciferase (AID 1224835); note: nearly all actives have a fitted effect of over 25% in size; note: potency is the fitted concentration of half-maximal effect
Method in brief: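 Inhibition of purified Photinus luciferase is measured by luminescence. Substrate levels (D-luciferin, ATP) sit at their KM values. Each compound is tested in a concentration series.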

[6] = qHTS assay to identify small molecule agonists of the constitutive androstane receptor (CAR) signaling pathway - cell viability counter screen (AID 1224836); note: series mostly up to about 92 µM; nearly all actives have a fitted effect of over 45% in size
Method in brief: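 Viability read-out: CellTiter-Fluor fluorescence after 23 h compound exposure at 37 C/5% CO2 in double-stable HepG2-CYP2B6-hCAR cells, with PK11195 present at 0.75 uM final; compounds tested in 15-point titration.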

[7] = qHTS assay to identify small molecule antagonists of the constitutive androstane receptor (CAR) signaling pathway - cell viability counter screen (AID 1224837); note: series mostly up to about 92 µM; nearly all actives have a fitted effect of over 45% in size
Method in brief: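 Multiplexed cytotoxicity read-out for the CAR antagonist screen: double-stable HepG2-CYP2B6-hCAR cells co-treated with 50 nM CITCO (final) and compound over 15 concentrations, incubated 23 hr, then assessed by CellTiter-Fluor fluorescence.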

[8] = biological target: Nuclear receptor subfamily 1 group I member 3 (Homo sapiens) (UniProt Q14994); experiment: qHTS assay to identify small molecule agonists of the constitutive androstane receptor (CAR) signaling pathway (AID 1224839);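 note: HepG2 cells stably carrying human CAR and a CYP2B6 luciferase reporter; series mostly up to about 92 µM; nearly all actives have a fitted effect of over 15% in size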
Method in brief: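 Luminescence read-out (ONE-Glo, 30 min, room temperature) from double-stable HepG2-CYP2B6-hCAR cells exposed 24 h to 15-point compound series in presence of 0.75 uM PK11195 final.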

[9] = qHTS assay to identify small molecule antagonists of the estrogen related receptor signaling pathway with the pleiotropic PPARgamma coactivator (PGC) from Tox21 10K library - cell viability counter screen (AID 1224840; active = well fitted cell-killing curve with a large enough effect in the repeat runs, not every such curve was filed as active; note: nearly all actives have a fitted effect of over 40% in size)
Method in brief: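 Step one, plate 2,000 PGC/ERR cells per well; step two, incubate 6 h at 37 C/5% CO2; step three, pin-transfer compounds; step four, incubate 17.5 h; step five, add CellTiter-Fluor and read fluorescence after 30 min.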

[10] = biological target: Nuclear receptor subfamily 1 group I member 3 (Homo sapiens) (UniProt Q14994); experiment: qHTS assay to identify small molecule antagonists of the constitutive androstane receptor (CAR) signaling pathway (AID 1224838); note: nearly all actives have a fitted effect of over 40% in size
Method in brief: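 Compounds were titrated across 15 concentrations onto HepG2 cells double-stably expressing hCAR and a CYP2B6-2.2kb reporter, together with 50 nM CITCO (final). After 24 h at 37 C, luciferase activity was measured by luminescence.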

[11] = qHTS assay to identify small molecule antagonists of the estrogen related receptor signaling pathway with the pleiotropic PPARgamma coactivator (PGC) from Tox21 10K library (AID 1224841; call rule not given here; note: series mostly up to about 92 µM; actives are mostly falling curves and most rising ones were filed inactive; nearly all actives have a fitted effect of over 50% in size)
Method in brief: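 Antagonism in this quantitative HTS is taken from loss of luciferase signal in PGC/ERR cells. Cells (2,000/well) are treated with compounds in DMSO after a 6 h settling period and read by One-Glo luminescence after 18 h.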

[12] = qHTS assay to identify small molecule agonists of the estrogen related receptor signaling pathway with the pleiotropic PPARgamma coactivator (PGC) from Tox21 10K library (AID 1224842); note: nearly all actives have a fitted effect of over 15% in size
Method in brief: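 Luminescence from One-Glo (30 min, room temperature) measured after PGC/ERR cells had 18 h at 37 C with pinned compound (23 nL in DMSO). Cells had been seeded at 2,000 per well and pre-incubated 6 h.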

[13] = qHTS assay to identify small molecule antagonists of the estrogen related receptor (ERR) signaling pathway - cell viability counter screen (AID 1224818);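 note: series mostly up to about 46 µM; viability measured after 17.5 h of compound exposure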
Method in brief: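 Cells carrying the ERR pathway reporter were seeded and incubated for 6 hours before compound addition. After a 17.5-hour exposure at 37 C, live-cell protease activity was measured by CellTiter-Fluor fluorescence following 30 minutes of incubation.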

[14] = qHTS assay to identify small molecule antagonists of the estrogen related receptor signaling pathway with the pleiotropic PPARgamma coactivator (PGC) cell viability counter screen (AID 1224822;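 note: series mostly up to about 46 µM; viability read after 17.5 h compound exposure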)
Method in brief: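 Seed PGC/ERR cells (2,000/well); incubate 6 h at 37 C/5% CO2; pin-transfer compounds in DMSO; incubate 17.5 h at 37 C; add CellTiter-Fluor; after 30 min read fluorescence.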
% is set by controls: 0 for no effect and ±100 for the full control effect.

Nuclear receptor subfamily 1 group I member 3 (Homo sapiens), sequence (Q14994 whole entry, looked up): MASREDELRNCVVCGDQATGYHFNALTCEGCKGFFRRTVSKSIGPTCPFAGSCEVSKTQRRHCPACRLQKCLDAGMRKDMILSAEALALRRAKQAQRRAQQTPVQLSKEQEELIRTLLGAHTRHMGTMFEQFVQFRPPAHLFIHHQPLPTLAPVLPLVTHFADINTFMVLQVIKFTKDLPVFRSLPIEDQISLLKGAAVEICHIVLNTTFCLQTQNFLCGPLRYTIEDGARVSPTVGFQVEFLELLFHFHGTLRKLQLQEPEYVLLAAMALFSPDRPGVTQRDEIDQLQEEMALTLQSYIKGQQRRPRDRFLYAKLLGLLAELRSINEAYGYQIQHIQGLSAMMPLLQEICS
Luciferin 4-monooxygenase (Photinus pyralis), sequence (P08659 whole entry, looked up): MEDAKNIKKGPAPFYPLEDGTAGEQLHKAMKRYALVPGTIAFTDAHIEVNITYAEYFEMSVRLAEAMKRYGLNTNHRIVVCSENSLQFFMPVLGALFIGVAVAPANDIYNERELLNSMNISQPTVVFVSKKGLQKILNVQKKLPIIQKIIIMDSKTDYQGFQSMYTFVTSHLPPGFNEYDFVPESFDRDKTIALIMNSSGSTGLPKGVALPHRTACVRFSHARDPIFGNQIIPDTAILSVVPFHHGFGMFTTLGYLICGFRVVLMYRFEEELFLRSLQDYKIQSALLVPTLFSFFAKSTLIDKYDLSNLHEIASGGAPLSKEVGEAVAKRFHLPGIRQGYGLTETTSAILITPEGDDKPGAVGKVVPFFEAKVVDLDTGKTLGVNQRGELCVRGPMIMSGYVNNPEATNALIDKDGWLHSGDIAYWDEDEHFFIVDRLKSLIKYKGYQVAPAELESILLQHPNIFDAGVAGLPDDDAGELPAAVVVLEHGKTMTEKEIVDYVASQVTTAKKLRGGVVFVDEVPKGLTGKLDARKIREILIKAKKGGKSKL
Retinoic acid receptor RXR-alpha (Homo sapiens), sequence (P19793 whole entry, looked up): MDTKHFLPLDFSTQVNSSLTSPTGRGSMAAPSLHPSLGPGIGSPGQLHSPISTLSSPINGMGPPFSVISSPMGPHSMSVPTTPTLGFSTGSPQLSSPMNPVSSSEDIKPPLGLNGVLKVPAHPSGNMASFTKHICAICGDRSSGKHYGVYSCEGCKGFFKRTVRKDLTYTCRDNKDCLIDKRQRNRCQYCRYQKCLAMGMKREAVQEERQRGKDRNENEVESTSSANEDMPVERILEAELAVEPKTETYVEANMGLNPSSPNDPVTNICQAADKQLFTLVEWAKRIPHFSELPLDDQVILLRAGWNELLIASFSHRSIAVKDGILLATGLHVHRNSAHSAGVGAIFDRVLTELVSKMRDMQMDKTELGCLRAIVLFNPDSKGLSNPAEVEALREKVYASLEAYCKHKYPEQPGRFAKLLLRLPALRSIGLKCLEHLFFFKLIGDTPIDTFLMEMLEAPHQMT

CC1CCCO1 (configuration not stated)
inactive: Potency [1] | Potency [2] | Potency [3] | Potency [4] | Potency [5] | Potency [6] | Potency [7] | Potency [8] | Potency [9]

O=C(O)CNC(=O)c1ccccc1I
inactive: Potency [1] | Potency [2] | Potency [3] | Potency [4] | Potency [5] | Potency [6] | Potency [7] | Potency [8] | Potency [9]

CC(CO)(CO)C(=O)O
inactive: Potency [1] | Potency [2] | Potency [3] | Potency [4] | Potency [6] | Potency [10] | Potency [8] | Potency [9] | Potency [11] | Potency [12]

ClC1=C(Cl)C1(Cl)Cl
inactive: Potency [1] | Potency [2] | Potency [3] | Potency [4] | Potency [5] | Potency [6] | Potency [7] | Potency [10] | Potency [8] | Potency [9] | Potency [11] | Potency [12]

c1ccc2sc(SSc3nc4ccccc4s3)nc2c1
inactive: activation [1] -16% [at 15.8 µM] | activity change, negative = cytotoxicity [2] -2.29% [at 15.8 µM] | activity change, negative = cytotoxicity [3] 0.484% [at 19 µM] | viability change, negative = cytotoxic [4] 0.18% [at 19 µM] | viability change, negative = cytotoxic [6] 1.07% [at 19 µM] | activity change, negative = cytotoxicity [7] 11.8% [at 19 µM] | activity, negative = inhibition [10] 80.4% [at 19 µM] | viability change, negative = cytotoxic [9] 10.2% [at 19 µM]
active: Potency [5] 10.7 µM

O=C(C(=O)c1ccco1)c1ccco1
inactive: Potency [1] | Potency [2] | Potency [3] | Potency [4] | Potency [5] | Potency [6] | Potency [7] | Potency [10] | Potency [8] | Potency [9]

O=c1[nH][nH]c(=O)c2cc([N+](=O)[O-])ccc12
inactive: Potency [1] | Potency [2] | Potency [3] | Potency [4] | Potency [5] | Potency [6] | Potency [7] | Potency [10] | Potency [8] | Potency [9]

CCOC(=O)Oc1ccc(CCNC(=O)[C@H](CCSC)NC(C)=O)cc1OC(=O)OCC
inactive: Potency [1] | Potency [2] | Potency [3] | Potency [4] | Potency [5] | Potency [6] | Potency [7] | Potency [8] | Potency [9]

C1=CCC2CC=CC2C1 (configuration not stated)
inactive: Potency [1] | Potency [2] | Potency [3] | Potency [4] | Potency [5] | Potency [6] | Potency [7] | Potency [9] | Potency [11] | Potency [12]

Cc1cn([C@H]2C[C@H](F)[C@@H](CO)O2)c(=O)[nH]c1=O
inactive: Potency [1] | Potency [2] | Potency [3] | Potency [4] | Potency [5] | Potency [6] | Potency [7] | Potency [10] | Potency [8] | Potency [9]

CS(=O)(=O)c1ccc([C@@H](C[C@H]2CCC(=O)C2)C(=O)Nc2cnccn2)cc1Cl
inactive: Potency [1] | Potency [2] | Potency [3] | Potency [4] | Potency [5] | Potency [6] | Potency [7] | Potency [10] | Potency [8] | Potency [9]

Cc1oc(=O)oc1COC(=O)[C@@H]1N2C(=O)[C@@H](NC(=O)[C@H](N)c3ccccc3)[C@H]2SC1(C)C
inactive: Potency [1] | Potency [2] | Potency [3] | Potency [4] | Potency [5] | Potency [6] | Potency [7] | Potency [9] | Potency [11] | Potency [12]

C[C@H](CS)C(=O)N1CCC[C@H]1C(=O)O
inactive: Potency [1] | Potency [2] | Potency [3] | outcome [13] | outcome [14] | Potency [4] | Potency [6] | Potency [10] | Potency [8] | Potency [9]

COc1ccc(C(=O)NCc2ccc(OCCN(C)C)cc2)cc1OC
inactive: Potency [1] | Potency [2] | Potency [3] | Potency [4] | Potency [5] | Potency [6] | Potency [9] | Potency [12]

Cc1ccc2nc(N)[nH]c(=O)c2c1Sc1ccncc1
inactive: Potency [1] | Potency [2] | Potency [3] | Potency [4] | Potency [5] | Potency [6] | Potency [7] | Potency [10] | Potency [9] | Potency [11] | Potency [12]

COC(C)(C)OC
inactive: Potency [1] | Potency [2] | Potency [3] | Potency [4] | Potency [5] | Potency [6] | Potency [7] | Potency [9] | Potency [11] | Potency [12]

CCSC(=O)N(CC)CC
inactive: Potency [1] | Potency [2] | Potency [3] | Potency [4] | Potency [6] | Potency [7] | Potency [10] | Potency [8] | Potency [9]

CCCCOCCOC(=O)c1cccnc1
inactive: Potency [1] | Potency [2] | Potency [3] | Potency [4] | Potency [5] | Potency [6] | Potency [7] | Potency [8] | Potency [9]

O=C(Nc1ccc(C(=O)O)c(O)c1)c1ccccc1
active: Potency [5] 27.5 µM
inactive: Potency [1] | Potency [2] | Potency [3] | Potency [4] | Potency [7] | Potency [10] | Potency [8] | Potency [9]

O=S(=O)(O)CO
inactive: Potency [1] | Potency [2] | Potency [3] | Potency [4] | Potency [5] | Potency [6] | Potency [8] | Potency [9]

O=C(O)c1cc(Cl)cc(Cl)c1O
inactive: Potency [1] | Potency [2] | Potency [3] | Potency [4] | Potency [5] | Potency [6] | Potency [7] | Potency [9] | Potency [11] | Potency [12]

NC(=O)CCCCC(N)=O
inactive: Potency [1] | Potency [2] | Potency [3] | Potency [4] | Potency [5] | Potency [6] | Potency [7] | Potency [10] | Potency [8] | Potency [9]
